Sampled rows, rich in hits. Any-hit rate of the full collection: about 2.9%.
A549 viability – Nrf2 qHTS screen for inhibitors: counterscreen for cytotoxicity; A549 ARE-Fluc cells, CellTiter-Fluor viability, 18-24 h; Potency, µM (top dose mostly 46 µM), for inactives: at the highest dose activity change, negative = cytotoxicity, hits mostly inhibitors; hit rate 0.16% among 390,000; AID 504648, 2011; also: % is scaled to controls: 0 for no effect and ±100 for the full control effect
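Cytotoxicity counterscreen: CellTiter-Fluor fluorescence was measured in A549 ARE_Fluc cells after 18-24 h of compound exposure in a concentration series. The subsequent BugLite luminescent read reports ARE-luciferase activity.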
Nrf2 ARE act – qHTS of Nrf2 Activators; AREc32 ARE-luciferase reporter (MCF7-derived line), luminescence, 24 h; Potency, µM (series often up to 46.1 µM), for inactives: at the top dose activation, usual class: activators; hit rate 0.31% among 410,000; AID 624171, 2012; also: % of control where 0% means no effect; nearly all actives have a fitted effect of over 65% in size
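Cells of the AREc32 ARE-luciferase line are plated in OPTI-MEM containing 5% FBS and left overnight at 37 deg C. Compounds are pinned in, incubation continues 24 hr, and firefly luciferase signal is then measured.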
Nrf2 inh – Nrf2 qHTS screen for inhibitors; Potency, µM (titrated, usually from 46 µM), without a hit: top-dose activity change, negative = inhibition, usual class: inhibitors; AID 504444, 2011; A549 ARE-Fluc reporter, luciferase luminescence, 18-24 h; hit rate 2.1% among 360,000; also: % is scaled to controls: 0 for no effect and ±100 for the full control effect; nearly all actives have a fitted effect of over 60% in size
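Nrf2 function is reported as luminescence of an ARE-controlled luciferase in A549 cells. Compounds were tested at several concentrations, and a CellTiter-Fluor read on the same wells flagged cytotoxicity.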
ATXN viability – Viability Counterscreen for Primary qHTS for Inhibitors of ATXN expression. S2 cells (HEK-293 line with an ATXN2-luciferase reporter) viability, CellTiter-Fluor protease fluorescence, 24 h. Potency, µM (top dose mostly 56.7 µM), most hits filed as cytotoxic. hit rate 0.49% among 400,000. AID 651635, 2014; also: nearly all actives have a fitted effect of over 40% in size
ATXN2 expr inh – Primary qHTS for Inhibitors of ATXN expression; AID 1745845, 2022; hit rate 0.72% among 360,000; HEK-293 ATXN2-luciferase reporter, luminescence, 24 h; Potency, µM (highest dose often 57 µM), for inactives: at the highest dose activity change, negative = inhibition, usual class: inhibitors; also: % is scaled to controls: 0 for no effect and ±100 for the full control effect; nearly all actives have a fitted effect of over 55% in size
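ATXN2-luciferase reporter cells (luciferase flanked by upstream and downstream ATXN2 gene portions) were treated 24 h at 37 °C with compounds at up to 57 uM. SteadyGlo luminescence gave expression; GF-AFC fluorescence gave viability.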
* = called active by the depositor; i = inactive; ? = inconclusive; · = not tested or not shown; ! = not confirmed by another sample; [ ] = another dose, or the depositor's remark. Calls follow the shape of the dose curve; as a rule, active = well fitted curve in the direction sought with a large enough effect; inconclusive = small, poorly fitted or top-dose-only effect, or another doubt; inactive = no such curve, though single readings can be large; an effect the other way counts as inactive or inconclusive. Potency is read from the fitted curve at half-maximal effect.

SMILES	A549 viability	Nrf2 ARE act	Nrf2 inh	ATXN viability	ATXN2 expr inh
COc1ccccc1NC(=O)C(C)OC(=O)/C=C/c1ccc2ccccc2n1 (configuration not stated)	2%	18µM*	2%	i	21%
CCC1CN(C(=O)N2CCC(C(=O)NCCc3cc(OC)ccc3OC)CC2)c2ccccc2O1 (configuration not stated)	-8%	0%	23µM*	·	·
O=C(NCC(c1ccc(Cl)cc1)N1CCCCC1)c1ccc(F)cc1 (configuration not stated)	-3%	5%	8%	?	-14%
C/C(=N\NC(=O)CSCc1ccc([N+](=O)[O-])cc1)c1cccc(Br)c1	-16%	0%	23µM*	i	-5%
COc1ccc(-c2c(C)nn3c(N4CCN(c5cc(Cl)ccc5C)CC4)cc(C)nc23)cc1OC	16%	4%	-5%	?	-23%
OCc1nc2ccccc2n1Cc1ccc(Cl)cc1	4%	2%	-20%	i	-19%
Cn1c(=O)c2c(nc(Sc3ncccn3)n2Cc2ccc(Cl)cc2)n(C)c1=O	5%	1%	15µM*	i	-10%
Oc1ccc(C[C@H]2CNC(=S)N2CC2CCCN2C[C@H](Cc2ccc(O)cc2)N2C[C@H](Cc3ccccc3)N(CCc3ccccc3)C2=S)cc1 (some centres not stated)	-14%	1%	21µM*	i	?
CC1=CC(=O)c2ccccc2C1=O	-1%	5%	10%	i	24µM*!
CN(C)CCCN(Cc1ccccc1)C(=S)Nc1cccc(C(F)(F)F)c1	19%	-1%[9.22 µM]	4%	?	-23%
O=C(CSCc1ccc(F)cc1)Nc1ccc(N2CCOCC2)cc1N1CCOCC1	1%	0%	-8%	i	5%
COc1cc2c(Nc3ccc(Br)cc3F)ncnc2cc1OCC1CCN(C)CC1	·	·	·	i	31µM*!
O=C(NC1CCCCC1)N1CCN(c2ccc([N+](=O)[O-])cc2)CC1	-24%	0%	23µM*	i	-22%
CC(C)(OCc1nn(Cc2ccccc2)c2ccccc12)C(=O)O	·	·	·	·	-2%
CCOC(=O)N1C(=O)[C@@](CC)(c2ccccc2)N1C(=O)OCC	-15%	10%	?	32µM*	-35%
COc1ccc(-c2ccc(C(C)=O)cc2)cc1C1C2C=CCCC2(C)C(=O)N1Cc1ccccc1 (configuration not stated)	?	·	16µM*	·	·
Cc1noc(C)c1COC(=O)c1ccccc1Oc1ccccc1	10%	0%	-10%	i	-8%
COc1cccc(CN2CCC3(CC2)c2ccccc2[C@@H](NC(=O)c2ccccc2)[C@@H]3O)c1O	·	·	·	i	·
Cc1c(C(=O)NCC(C)C)sc2ncnc(NCC3CCCO3)c12 (configuration not stated)	·	·	·	i	·
COc1cc(CN(C(=O)c2ccc(OC(C)C)cc2)c2ccccn2)cc(OC)c1OC	-5%	4%	5.2µM*	i	0%
NCC(=O)Nc1cccc(-c2nn3c(=O)cc(N4CCNCC4)nc3s2)c1	-1%	·	11%	·	·
O=C(CCl)N(c1ccccc1)C1CCS(=O)(=O)C1 (configuration not stated)	?	-3%	23µM*	·	?
C=C(CC[C@@H](O)C(C)(C)O)[C@H]1CC[C@]2(C)[C@@H]1CCC1[C@@]3(C)CCC(=O)C(C)(C)C3CC[C@]12C (some centres not stated)	?	-1%	?	i	-9%
C/C(=N\NC(=O)c1cc(C2CC2)nc2ccccc12)c1ccc(O)cc1O	-2%	0%	?	?	2.5µM*
Cc1csc2c(=O)sc(NC(=O)c3ccc(F)cc3)nc12	1%	?	5%	i	-31%
SMILES	A549 viability	Nrf2 ARE act	Nrf2 inh	ATXN viability	ATXN2 expr inh
N#Cc1ccc(CN2CCN(C(=O)CNC(=O)Cc3cccc4ccccc34)CC2)cc1	-14%	0%	5.8µM*	i	?
Cc1ccc(S(=O)(=O)/N=C2/C=C(Sc3ncn[nH]3)C(=O)c3ccccc32)cc1	?	-3%	?	?	?
Cc1ccc(S(=O)(=O)N2CCN(c3ncnc4scc(-c5ccc(F)cc5)c34)CC2)cc1	-15%	1%	?	i	0%
O[C@@H](COc1cccc2ncccc12)CN1CCN(C2c3ccccc3[C@@H]3[C@H](c4ccccc42)C3(F)F)CC1 (some centres not stated)	·	·	·	25µM*	?
CCCCNC(=O)CSc1nc2ccccc2n1S(=O)(=O)c1ccc(Br)cc1	-2%	0%	-8%	i	5%
O=C(Nc1ccc(S(=O)(=O)NC2=NCCCCC2)cc1)c1cc(F)c(F)cc1Cl	-1%	0%	-22%	i	0%
COc1ccc(C(C)(C)C)cc1NC(=O)Nc1ccc2c(c1)OCO2	?	-1%	23µM*	i	0%
COc1ccc(CC(=O)Nc2nc(-c3cc(OC)ccc3OC)cs2)cc1	-20%	0%	12µM*	i	-13%
COc1cc(CNC(=O)CCCCC=CC(C)C)ccc1O	·	·	·	·	7%
Cc1ccc(NS(=O)(=O)c2ccc3c(c2)CCN(C(=O)C(F)(F)F)C3)cc1C	2%	·	?	·	·
O=C(Nc1cccc(S(=O)(=O)N2CCCCC2)c1)c1ccc(S(=O)(=O)C(F)F)cc1	-19%	0%	18µM*	?	?
CCOC(=O)c1ccc(NS(=O)(=O)c2cc(-c3onc(C)c3C)ccc2C)cc1	-9%	1%	21µM*	·	·
O=c1cc(C(F)(F)F)[nH]c2ccc(C(F)(F)F)cc12	?	8%	21µM*	i	?
Cc1ncc2c(c1CNC(=O)/C=C/c1cccs1)CCN(C(=O)c1ccc3c(c1)OCCO3)C2	·	·	·	i	·
C=CCc1cccc(/C=N/NC(=O)CCC(=O)Nc2ccc(C)cc2)c1O	-5%	0%	-3%	i	14µM*
COc1cccc(OCc2cc(C(=O)N3CCC(c4ccncc4)CC3)no2)c1	-17%	3%	5.2µM*	i	-15%
CC1(C(=O)Nc2cccc3cccnc23)CCN1Cc1csc2ccccc12 (configuration not stated)	·	-2%	·	20µM*	0%
c1ccc(-c2nccc(-c3ccco3)n2)nc1	-5%	?	?	i	19%
COc1ccc(CCNC(=O)CN2C(=O)COc3ccccc32)cc1OC	14%	3%	·	·	·
O=C(N/N=C/c1ccc(Cl)cc1Cl)c1ccncc1	-1%	0%	1%	?	·
O=C(NCc1ccccc1)c1nc(-c2ccc(Cl)cc2)n2c1CCCCC2	-20%	0%	-114%	?	-29%
Cc1ccccc1OCC(O)Cn1c(=N)n(Cc2ccccc2)c2ccccc21 (configuration not stated)	1%	-4%	-1%	32µM*	?

Compound activity as filed in PubChem.
